The text below walks through data of the OligoGym collection.
Also: reference of the scale not given here.

The first experiment concerns the target GDF3. Put plainly: pooled miR-30 sensor sort-seq; sequence = guide strand. Particulars: shRNA.
Turning to TTCTTTGACCAGTATCTCCAGG, the sensor-assay potency score (higher = more potent) is -0.0651. For TTTACCCTAAGAACACTCCTTC, the sensor-assay potency score (higher = more potent) turned out to be 0.541. Same read-out and setting: the value for ATTGTCATTATTGTCCTGGTAG was 0.032; that for TTACGTAGCATAAGTCTCGGGA was 0.238; that for TAGAATGACATTGTCATTATTG was -1.56.

Regarding TGAAGTGAACAGCACCTTGTGG, the sensor-assay potency score (higher = more potent) is -0.321.

In the case of TTCTTGAAATTGGACTGCCTGG, the sensor-assay potency score (higher = more potent) is -1.06. On the same count and under the same terms, the same measure for TAACAGGAAGCTGAAAGCCAAA: -1.72; for TTTATTAAAAGATTTACCCTAA: 0.196. In turn, TTTACGTAGCATAAGTCTCGGG gave a sensor-assay potency score (higher = more potent) of -0.227. Still for that read-out and setting: the value for TAATGTCGTAGAATGACATTGT was 0.288; that for ATCCTTAGCTACATCCAGCAGG was -0.935.

The target of the next experiment is GEMIN6. The experiment is described as above. The settings on record: shRNA.
In turn, TTGTAAATGTAATCTTGCCATT came in with a sensor-assay potency score (higher = more potent) of -1.2.

In turn, TAAAATATAGTCTTTTTCTATC displayed a sensor-assay potency score (higher = more potent) of -1.26. The same measure, in the same setting: the value for TAATCTTGCCATTCTAAGGGGC was 0.00534; that for TTCAATAAGATCCTGAACACGC was 0.147; that for ATAATCTCATTAGAGCTGCTGC was -0.457. With TTAGGCTGTTCTTTCTCTCTTC, the sensor-assay potency score (higher = more potent) is -0.165.
